T1: UNK ZnF1-3 (human, UniProt Q9C0B0 31-174)
T1 sequence: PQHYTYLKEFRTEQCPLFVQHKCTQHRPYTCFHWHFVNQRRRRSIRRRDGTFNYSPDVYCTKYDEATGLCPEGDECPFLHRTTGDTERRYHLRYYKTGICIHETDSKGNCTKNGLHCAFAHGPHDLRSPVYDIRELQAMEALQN

B1: chr16:94664806:94664807:+_ENSMUSG00000040785_ENSMUST00000117648|mus_mus|FALSE|FALSE (ssRNA)
RNA: GGGAGUUCUACAGUCCGACGAUCAUUAGGACUCUCAAAGUAUGCAGCGGCAUUUUCAUCUGCUCUGUUGCUGGCUACAAAAGAUGGCACCACUGGCAUGGAUCUUUGCAUUGGAUACUCAGAAGAAAUGUUGGCCAAAGGUGUCAACAGAGGAUUGAGCAUCA
B2: 15109990_15111016_889_CDS_ENSG00000179889_ENST00000396410|human|control|control (ssRNA)
RNA: GGGAGUUCUACAGUCCGACGAUCUGAGGAGACAUAACCCAGAGCCAAUGUUGCCAGAUUCACACCCUCCACAUGAAGCCAUAUGCCAUACUGCUCACAGAGUUCUUUCAAUCUCCCAAUCUUGUCUGUGUGUCCUACUGCUGCCAACAGAGGAUUGAGCAUCA
B3: 17503471_17513584_185_CDS_ENSG00000151552_ENST00000428702|human|control|control (ssRNA)
RNA: GGGAGUUCUACAGUCCGACGAUCCUUAAAGAGAGACUUGGAUUUGGCAUUGCCCCCGGCCCAUCCUCCAGCAACGCAAAGAAUUGCAUCCACCUUCUCUUCACCCAAGAGCUUUCCAACCUCAGCAGUCACCCAGUUGCGGGCCAACAGAGGAUUGAGCAUCA
B4: chr10:33190432:33190433:-_ENSG00000150093_ENST00000302278|hu_mus|hu_hu_hu_mus_True|1_98 (ssRNA)
RNA: GGGAGUUCUACAGUCCGACGAUCUACAUUUUCCAAACCUGCACAUGAAUAAAACCCUGGCCACAGAGCCCCAAAACUACCCUACUGUGACUAAGAUGCUGCUGCUGUGAGCUUGGUGUUGCAAAAUCCGCCUGAGUCAGUACUCAACAGAGGAUUGAGCAUCA
B5: chr10:33190432:33190433:-_ENSG00000150093_ENST00000302278|hu_mus|hu_hu_hu_mus_True|68_98 (ssRNA)
RNA: B4 RNA with C71U, A75G, C137A, A138G, U140A, A141U, C142U, U143C
B6: chr6:35837335:35837336:-_ENSG00000096063_ENST00000361690|hu_mus|FALSE|FALSE (ssRNA)
RNA: GGGAGUUCUACAGUCCGACGAUCGGGCUCCUGCUCAUCCCCAGAAGGUGUAUCUGCCCGAAUGCUCUCCUCCAGCUGGGUGAUGUCCUGUCGGGUGAGUGACUGCUCUGCAGAGGAUUGGCACACCAUGGUCUCAGAGGCCGUCAACAGAGGAUUGAGCAUCA
B7: chr2:126475859:126475860:-_ENSMUSG00000027361_ENSMUST00000110424|mus_mus|FALSE|FALSE (ssRNA)
RNA: GGGAGUUCUACAGUCCGACGAUCAGUUUCUGAAGAAUUGGACAAUGGGGCAGAAGCUUCAGCUAAGGCAGCUAACGUAGCUAAUACUGACGUAGAGGAGUUUCCAAACUGAACAGCAGAUACUCCUGUUUCAUCUGUGAGGUUCAACAGAGGAUUGAGCAUCA
B8: chr17:25041749:25041750:-_ENSMUSG00000024163_ENSMUST00000117509|mus_hu|FALSE|FALSE (ssRNA)
RNA: GGGAGUUCUACAGUCCGACGAUCCGAGGGAUAGGGGCGCUUGGCCGGAGGGGGGCUGGAGGAAGAGCUGAAGAGGCGGCUGAAGAACUGCCAGAUGGUCGACUUCUUCUUCUCCUGGACGGAUGGGUGCUCUCGGGACGCUCUCAACAGAGGAUUGAGCAUCA
B9: chr17:60770872:60770873:+_ENSG00000011028_ENST00000303375|hu_hu|hu_hu_hu_mus_True|18_58 (ssRNA)
RNA: GGGAGUUCUACAGUCCGACGAUCUCUUUAAAAAAAAAAAAAAAAAGACAAACAAUAAUAGCACAUUUCGAGAAUCAUCAACUACAGUAGAGGGUCCGCUUUGAGUUUUUGUUCACAACAUUGUCCCCUGGGACACGGGGACUGCAACAGAGGAUUGAGCAUCA
B10: chr17:60770872:60770873:+_ENSG00000011028_ENST00000303375|hu_hu|hu_hu_hu_mus_True|48_88 (ssRNA)
RNA: GGGAGUUCUACAGUCCGACGAUCUCUUUAAAAAAAAAAAAAAAAAGUUUAAAAACAAUAGCACAUUUCGAGAAUCAAGAACUACAAAGAAAGGGCCGCUUUGAGUUUUUGUUCACAUCGUCCUGCACUGGGACACGGGGACUGCAACAGAGGAUUGAGCAUCA
B11: chr17:60770872:60770873:+_ENSG00000011028_ENST00000303375|hu_mus|FALSE|FALSE (ssRNA)
RNA: B9 RNA with U77A, C78G, G86A, A117U, A119G, U121C, G122C, C124G, C126A
B12: chr17:60770872:60770873:+_ENSG00000011028_ENST00000303375|hu_hu|hu_hu_hu_mus_True|18_48 (ssRNA)
RNA: B9 RNA with U77A, C78G, G86A, U87A, A88G, G89A, G91A, U94G
B13: chr17:60770872:60770873:+_ENSG00000011028_ENST00000303375|hu_hu|hu_hu_hu_mus_True|1_8 (ssRNA)
RNA: GGGAGUUCUACAGUCCGACGAUCUCUUUAAAAAAAAAAAAAAAAAGACAAACAAUAAUAGCACAUUUCGAGAAUCAAGAACUACAAUAGAGGGUCCGCUUUGAGUUUUUGUUCACAUCGUCCUGCAACGCUGUCGCACCAGGACAACAGAGGAUUGAGCAUCA
B14: chr17:60770872:60770873:+_ENSG00000011028_ENST00000303375|hu_hu|hu_hu_hu_mus_True|1_1 (ssRNA)
RNA: B13 RNA with A127C, C128U, C130G, U131G, G132A, U133C, C134A, G135C, C136G
B15: chr17:60770872:60770873:+_ENSG00000011028_ENST00000303375|hu_hu|hu_hu_hu_mus_True|48_58 (ssRNA)
RNA: B10 RNA with U47A, U48C, U49A, A52C, C55U, A77U, G78C, A86G
B16: chr17:60770872:60770873:+_ENSG00000011028_ENST00000303375|hu_hu|hu_hu_hu_mus_True|18_88 (ssRNA)
RNA: B9 RNA with A47U, C48U, A49U, C52A, U55C, U77A, C78G, G86A
B17: chr17:60770872:60770873:+_ENSG00000011028_ENST00000303375|hu_hu|hu_hu_hu_mus_True|48_48 (ssRNA)
RNA: B10 RNA with U47A, U48C, U49A, A52C, C55U
B18: chr17:60770872:60770873:+_ENSG00000011028_ENST00000303375|hu_hu|hu_hu_hu_mus_True|18_18 (ssRNA)
RNA: B9 RNA with U77A, C78G, G86A
B19: chr17:60770872:60770873:+_ENSG00000011028_ENST00000303375|hu_hu|hu_hu_hu_mus_True|88_88 (ssRNA)
RNA: B10 RNA with A87U, G88A, A89G, A91G, G94U
B20: chr13:100200933:100200934:-_ENSMUSG00000052727_ENSMUST00000064762|mus_hu|FALSE|FALSE (ssRNA)
RNA: GGGAGUUCUACAGUCCGACGAUCAGAGGUGAGUGAGGCAUAUAAGGACAUAUCUCUGGGAGGAGCAACAUCGGAUAGAGUAUCUUCUUGGAGAGGAGAAGCGAUCUGAGAAGGGGUAUGAGCAGAAGAGGUGGACGGGGAGGCCAACAGAGGAUUGAGCAUCA
B21: chr14:21343058:21343059:-_ENSMUSG00000021816_ENSMUST00000161445|perfect_dup|FALSE|FALSE (ssRNA)
RNA: GGGAGUUCUACAGUCCGACGAUCUGUAGUUUGACUUUUUCUGUACAUUCUAUAGCCUGCAUCUUGAGCUUCAUGAGCUCUAAUAAUCGAUAACAAAUUAUUGUUUUGCAAAAAUUCACACACUGCUGGAUAGUUAUAAAAAUACAACAGAGGAUUGAGCAUCA
B22: chr2:216981417:216981418:+_ENSG00000079246_ENST00000392132|hu_hu|hu_hu_hu_mus_True|58_68 (ssRNA)
RNA: GGGAGUUCUACAGUCCGACGAUCCUGAUACUGGUCCUUGCCAGCAAGGGCAUUAUCAGUGCCAUCUGUACCAAACAGGACUAAAGCAAUCUCAUCUUUGCUCUCCGAAAAUACCUGUCGUUGGACAAACAUAGUCAUCACUUUCAACAGAGGAUUGAGCAUCA

Numbering of substitutions follows the chain as printed. In all, about 24,000 sequences were measured (“enrichment r”: median about 0.99, highest 2% from about 3.7 on). The list comes from a sample in which the highest values are over-represented; it also holds similar and randomly drawn sequences.

The test addresses T1, UNK ZnF1-3. Nature of the test: nsRBNS (natural sequence RNA bind-n-seq); RBNS binding buffer (assumed for nsRBNS): 25 mM Tris pH 7.5, 150 mM KCl, 3 mM MgCl2, 0.01% Triton X-100, 500 ug/ml BSA, 20 U/ml SUPERase-In, 4 C; UNK is unkempt and MSI1 is Musashi-1; names of the RNAs are library labels; protein concentration not given here; high values mean tight binding.
Molecule B1 registered a binding signal of 1.22 enrichment R. Regarding B2, the binding signal turned out to be 1.36 enrichment R. With B3, the binding signal is 1.33 enrichment R. Turning to B4, the binding signal is 1.13 enrichment R. In the case of B5, the binding signal came to 0.909 enrichment R. The molecule B6 returned a binding signal of 3.58 enrichment R.

B7 displayed a binding signal of 1.31 enrichment R. Next, B8: 1.43 enrichment R; B9: 3.65 enrichment R; B10: 3.6 enrichment R. Next, B11: 4.24 enrichment R. On to B12, for which the binding signal came to 3.63 enrichment R. As to B13, the binding signal was 3.63 enrichment R. B14 yielded a binding signal of 3.11 enrichment R. In turn, B15 registered a binding signal of 3.59 enrichment R. Molecule B16 yielded a binding signal of 3.34 enrichment R.

B17 showed a binding signal of 3.87 enrichment R. For B18, the binding signal was 4.15 enrichment R.

Consider B19, for which the binding signal came to 4.21 enrichment R. Under B20 stands 3.67 enrichment R. Regarding B21, the binding signal was found to be 1.03 enrichment R. The molecule B22 displayed a binding signal of 0.678 enrichment R.
